Screens (PubChem)
In the library only some 2.5% were active in any assay of this set; here they are far more common.
LEDGF integ inh: blocks HIV-1 LEDGF/p75-dependent DNA integration. TR-FRET IN-LEDGF/p75 DNA integration, Eu/Cy5. inhibition, % at 3.7 µM. 370,000 compounds, 0.64% hits;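 active = inhibition above the screen-wide mean plus 3 SD, cut at about 13% in these data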;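 note: signal is the Cy5 over europium emission ratio at 671 and 618 nm; 0% = plate median of compound wells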
UHRF1 binding: human UHRF1 methylated DNA binding inhibitors; UHRF1 binding to methylated oligo, TR-FRET; inhibition, % at 4.4 µM; 370,000 compounds, 0.75% hits; in the data active = inhibition above about 21%;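 note: UHRF1 SRA domain binding a hemimethylated CpG hairpin DNA probe; 0% = median of test compound wells and 100% = reference inhibitor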
MBD2 inh: MBD2-methylated oligo binding inhibition; AID 686964; TR-FRET, MBD2 binding to methylated oligonucleotide; 370,000 compounds, 0.31% hits; inhibition, % at 4.4 µM; in the data active = inhibition above about 13%
PRMT1 inh: blocks human protein arginine methyltransferase 1; inhibition, % at 2.79 µM; recombinant PRMT1, activity-based probe fluorescence polarization; Q99873; AID 652257; 370,000 compounds, 1.3% hits;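 active = inhibition above about 21% made by adding two undisclosed values, limit read from the data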
Target sequence (Q99873 whole entry, looked up): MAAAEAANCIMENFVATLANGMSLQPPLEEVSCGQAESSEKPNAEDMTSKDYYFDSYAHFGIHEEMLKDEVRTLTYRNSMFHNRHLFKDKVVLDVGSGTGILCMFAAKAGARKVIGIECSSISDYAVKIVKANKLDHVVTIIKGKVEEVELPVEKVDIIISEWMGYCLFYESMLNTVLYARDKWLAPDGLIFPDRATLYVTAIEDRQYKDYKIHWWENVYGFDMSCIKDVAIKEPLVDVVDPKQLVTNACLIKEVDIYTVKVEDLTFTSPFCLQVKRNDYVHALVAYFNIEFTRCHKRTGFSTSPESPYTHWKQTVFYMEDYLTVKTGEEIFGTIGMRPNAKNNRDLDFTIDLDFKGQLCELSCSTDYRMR
* marks the source's active call; other numbers are inactive results.

How did NC(=O)C1CC(=O)N(c2ccc(OCc3c(Cl)cccc3Cl)cc2)C1 (stereo not given) do in these assays?
LEDGF integ inh: 2; UHRF1 binding: 23*; MBD2 inh: 5; PRMT1 inh: 1

How did COc1cccc(-n2cc(-c3ccc(F)cc3)[nH]c2=S)c1 do in these assays?
LEDGF integ inh: 4; UHRF1 binding: -2; MBD2 inh: 3; PRMT1 inh: 14

Results for O=C(OCC(=O)N1CCc2ccccc21)c1ccc([N+](=O)[O-])o1 ?
LEDGF integ inh: 16*; UHRF1 binding: 5; MBD2 inh: 3; PRMT1 inh: -1

How did COc1cc(NC(=O)c2ccc3c(c2)OCO3)ccc1NC(=O)C(C)C do in these assays?
LEDGF integ inh: -2; UHRF1 binding: 66*; MBD2 inh: 2; PRMT1 inh: 0

What do the screens show for `C=C(C)Cn1c(N(CCO)Cc2ccccc2)nc2c1c(=O)[nH]c(=O)n2C`?
LEDGF integ inh: 4; UHRF1 binding: 84*; MBD2 inh: 3; PRMT1 inh: 2

Results for CCOc1cc(NC(=S)Nc2cccc(C)c2)c(OCC)cc1NC(=O)CC(C)C ?
LEDGF integ inh: 4; UHRF1 binding: -3; MBD2 inh: 2; PRMT1 inh: 24*

How did Cc1cccc(OCCCC(=O)NNC(=O)c2ccccn2)c1 do in these assays?
LEDGF integ inh: 1; UHRF1 binding: 5; MBD2 inh: 4; PRMT1 inh: -3

What do the screens show for `Cc1cccc(C)c1NC(=O)COc1ccc2c(C)c(Cc3ccccc3)c(=O)oc2c1C`?
LEDGF integ inh: -2; UHRF1 binding: 64*; MBD2 inh: 2; PRMT1 inh: 2

How did C/C(=N\Nc1ccc(Cl)c(C(=O)O)c1)c1cc2ccccc2o1 do in these assays?
LEDGF integ inh: -2; UHRF1 binding: 31*; MBD2 inh: -3; PRMT1 inh: 6

What do the screens show for `O=C(Nc1nc(-c2ccco2)c(-c2ccco2)s1)c1cnccn1`?
LEDGF integ inh: 48*; UHRF1 binding: 40*; MBD2 inh: 13; PRMT1 inh: 37*

How did COc1ccc(CCN(C(=O)C(F)(F)F)C(C(=O)NC2CCCCC2)c2ccc(C)s2)cc1OC (stereo not given) do in these assays?
LEDGF integ inh: 0; UHRF1 binding: 29*; MBD2 inh: -3; PRMT1 inh: 1

How did c1ccc(CCNc2nc3ccccc3s2)cc1 do in these assays?
LEDGF integ inh: 0; UHRF1 binding: 21*; MBD2 inh: 5; PRMT1 inh: -3

How did COc1ccc(Cc2c(O)nc(SCC(=O)c3ccc(OC)cc3)[nH]c2=O)cc1 do in these assays?
LEDGF integ inh: -6; UHRF1 binding: 0; MBD2 inh: 6; PRMT1 inh: 22*

Results for Cc1ccc(C)c(NC(=O)C2CCCN2C(=O)NC2CCCCC2)c1 (stereo not given) ?
LEDGF integ inh: 1; UHRF1 binding: 3; MBD2 inh: -4; PRMT1 inh: -3

Results for COc1ccccc1COC(=O)c1cccc(S(=O)(=O)N2CCCC2)c1 ?
LEDGF integ inh: 3; UHRF1 binding: -3; MBD2 inh: -4; PRMT1 inh: -2

How did CSc1nc2c(=O)[nH]cnc2s1 do in these assays?
LEDGF integ inh: 1; UHRF1 binding: 0; MBD2 inh: -6; PRMT1 inh: 1

What do the screens show for `Cc1ccc(S(=O)(=O)C(C#N)c2nc3ccccc3nc2N2CCCC2)cc1` (stereo not given)?
LEDGF integ inh: 7; UHRF1 binding: 0; MBD2 inh: 2; PRMT1 inh: 58*

What do the screens show for `CN(CCO)c1ccc2c(c1)OC[C@H](Cc1ccccc1)NS2(=O)=O`?
LEDGF integ inh: 0; UHRF1 binding: -2; MBD2 inh: 0; PRMT1 inh: 2

Results for COCCNC(=O)C1(C)CCCN(CCC(=O)c2ccc(Br)cc2)C1 (stereo not given) ?
LEDGF integ inh: -3; UHRF1 binding: -3; MBD2 inh: 0; PRMT1 inh: 9

How did CC1(c2ccc(O)cc2)NC(=O)N(c2ccccc2)N1 (stereo not given) do in these assays?
LEDGF integ inh: -2; UHRF1 binding: 24*; MBD2 inh: 11; PRMT1 inh: 7

Results for CNc1cccnc1C=NNC(N)=S ?
LEDGF integ inh: -3; UHRF1 binding: -5; MBD2 inh: -1; PRMT1 inh: 24*

What do the screens show for `O=C(NCc1ccncc1)[C@@H]1CCCN1C(=O)[C@H]1CCCN1`?
LEDGF integ inh: -1; UHRF1 binding: -1; MBD2 inh: -6; PRMT1 inh: 2

What do the screens show for `CN1CCN(C2CN(Cc3cn(Cc4ccc(C(F)(F)F)cc4)nn3)S(=O)(=O)C2)CC1` (stereo not given)?
LEDGF integ inh: 2; UHRF1 binding: 25*; MBD2 inh: 4; PRMT1 inh: 2

Results for CN1CCN(c2cccc3c2S(=O)(=O)N[C@H](Cc2ccccc2)CO3)CC1 ?
LEDGF integ inh: 3; UHRF1 binding: 1; MBD2 inh: -5; PRMT1 inh: -9

Results for CC1(C)C[C@H]2C3=CCC4[C@@]5(C)CC[C@H](O)[C@@](C)(CO)C5CC[C@@]4(C)[C@]3(C)C[C@@H](O)[C@@]2(CO)[C@@H](O)[C@@H]1O (stereo not given in full) ?
LEDGF integ inh: 1; UHRF1 binding: 6; MBD2 inh: 2; PRMT1 inh: -5

How did COc1ccccc1CN(Cc1cc2cc(C)ccc2[nH]c1=O)Cc1nnnn1Cc1ccco1 do in these assays?
LEDGF integ inh: 6; UHRF1 binding: -1; MBD2 inh: 3; PRMT1 inh: 9

How did O=C(O)/C(=C\c1ccc(Cl)c([N+](=O)[O-])c1)c1ccc(S(=O)(=O)N2CCCC2)s1 do in these assays?
LEDGF integ inh: -1; UHRF1 binding: 5; MBD2 inh: 7; PRMT1 inh: 23*

Results for Cc1cc2c(SCC(=O)Nc3cccc(O)c3)ncnc2s1 ?
LEDGF integ inh: 4; UHRF1 binding: 16; MBD2 inh: 9; PRMT1 inh: 34*

Results for Cc1cc(N2CCN(C(c3ccnc4ccccc34)c3nnnn3-c3c(C)cccc3C)CC2)c2ccccc2n1 (stereo not given) ?
LEDGF integ inh: 0; UHRF1 binding: 24*; MBD2 inh: 3; PRMT1 inh: 0

Results for O=C(Nc1ccc([N+](=O)[O-])cc1)c1cccc([N+](=O)[O-])c1 ?
LEDGF integ inh: -2; UHRF1 binding: 12; MBD2 inh: 4; PRMT1 inh: 1

What do the screens show for `CC(C)n1c(SCC(=O)NC2CCCCC2)nnc1-c1ccco1`?
LEDGF integ inh: 4; UHRF1 binding: 43*; MBD2 inh: -5; PRMT1 inh: -3

What do the screens show for `Cc1ccccc1CC(=O)NCC1CCCCC1`?
LEDGF integ inh: 6; UHRF1 binding: 40*; MBD2 inh: 2; PRMT1 inh: 0

Results for CSc1nc(-c2ccc(Cl)cc2)nn1S(=O)(=O)c1ccccc1 ?
LEDGF integ inh: 3; UHRF1 binding: 21*; MBD2 inh: 8; PRMT1 inh: 0

How did CN(C)c1ccc(C=c2c3ccccc3n3c2c2c([n+]3C)CCCC2)cc1 do in these assays?
LEDGF integ inh: -5; UHRF1 binding: 38*; MBD2 inh: 10; PRMT1 inh: 4
